# Counter-ions that a name gives are not always drawn.
# Tested on: Danio rerio larvae (5 dpf)
# Test: optomotor response to fast red moving lines, difference vs DMSO (percentage points (treated minus DMSO)); higher = more of the behaviour than the DMSO vehicle control
# Details: 10 µM; exposure time: 3 h pre-incubation + 3 h imaging
# Experimental: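 5-dpf wild-type zebrafish larvae were imaged in 96-well plates. They were treated with 190 Tocris FDA-approved drugs at 10 µM (1 µl/ml DMSO) for 3 h before and 3 h during imaging at 28.5 °C, 48 larvae per drug. Automated image analysis gave % time moving and optomotor responses. Values are drug group mean minus DMSO vehicle mean (n=844), in percentage points, for 10 behaviours.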
row,SMILES,optomotor response
1,CC(=O)Nc1ccc(O)cc1 [Acetaminophen],-11.2
2,NS(=O)(=O)c1cc2c(cc1Cl)NC(C1CC3C=CC1C3)NS2(=O)=O (stereo not given) [Cyclothiazide],-3.47
3,CN(C)CCc1c[nH]c2ccc(C[C@H]3COC(=O)N3)cc12 [Zolmitriptan],-9.74
4,Cc1ccc(N(CC2=NCCN2)c2cccc(O)c2)cc1 [Phentolamine Mesylate],7.53
5,CCOC(=O)[C@H](CCc1ccccc1)N[C@@H](C)C(=O)N1[C@H](C(=O)O)C[C@@H]2CCC[C@@H]21 [Ramipril],-1.3
6,Cc1nnc(C(C)C)n1C1C[C@H]2CC[C@@H](C1)N2CC[C@H](NC(=O)C1CCC(F)(F)CC1)c1ccccc1 (stereo in doubt) [Maraviroc],6.43
7,CC(C)n1c(/C=C/C(O)CC(O)CC(=O)O)c(-c2ccc(F)cc2)c2ccccc21 (stereo not given) [Fluvastatin sodium],-5.56
8,CCCN(CCC)S(=O)(=O)c1ccc(C(=O)O)cc1 [Probenecid],-11.6
9,OC(CNCC(O)C1CCc2cc(F)ccc2O1)C1CCc2cc(F)ccc2O1 (stereo not given) [Nebivolol hydrochloride],-19.6
10,CCCCNc1cc(C(=O)O)cc(S(N)(=O)=O)c1Oc1ccccc1 [Bumetanide],-7.16
11,CNS(=O)(=O)Cc1ccc2[nH]cc(CCN(C)C)c2c1 [Sumatriptan succinate],-17.2
12,Cc1cccc(CN2CCN(C(c3ccccc3)c3ccc(Cl)cc3)CC2)c1 (stereo not given) [Meclizine dihydrochloride],-10.8
13,CCCc1nn(C)c2c(=O)[nH]c(-c3cc(S(=O)(=O)N4CCN(C)CC4)ccc3OCC)nc12 [Sildenafil citrate],-12.3
14,CCCCC1=NC2(CCCC2)C(=O)N1Cc1ccc(-c2ccccc2-c2nnn[nH]2)cc1 [Irbesartan],-14.6
15,C[C@H](Cc1cc2c(c(C(N)=O)c1)N(CCCO)CC2)NCCOc1ccccc1OCC(F)(F)F [Silodosin],11.4
16,C[C@@H]1C[C@H]2[C@@H]3CCC4=CC(=O)C=C[C@]4(C)[C@@]3(F)[C@@H](O)C[C@]2(C)[C@@]1(O)C(=O)CO [Dexamethasone],0.576
17,COc1cc2nc(N3CCN(C(=O)c4ccco4)CC3)nc(N)c2cc1OC [Prazosin hydrochloride],3.73
18,CN(CCOc1ccc(NS(C)(=O)=O)cc1)CCc1ccc(NS(C)(=O)=O)cc1 [Dofetilide],2.79
19,COc1ccccc1Oc1c(NS(=O)(=O)c2ccc(C(C)(C)C)cc2)nc(-c2ncccn2)nc1OCCO [Bosentan],0.298
20,C[C@H]1O[C@H](O[C@H]2[C@H](O)[C@@H](O)[C@@H](O[C@H]3[C@H](O)[C@@H](O)C(O)O[C@@H]3CO)O[C@@H]2CO)[C@H](O)[C@@H](O)[C@@H]1N[C@H]1C=C(CO)[C@@H](O)[C@H](O)[C@H]1O (stereo not given in full) [Acarbose],12.4

row,SMILES,optomotor response
1,CCCCC(=O)N(Cc1ccc(-c2ccccc2-c2nnn[nH]2)cc1)[C@H](C(=O)O)C(C)C [Valsartan],-0.58
2,CCCCCOC(=O)Nc1nc(=O)n([C@@H]2O[C@H](C)[C@@H](O)[C@H]2O)cc1F [Capecitabine],5.07
3,Cn1nnc2c(C(N)=O)ncn2c1=O [Temozolomide],-10.8
4,Cc1ccc(-c2cc(C(F)(F)F)nn2-c2ccc(S(N)(=O)=O)cc2)cc1 [Celecoxib],-11.4
5,COc1cc2nc(N3CCN(C(=O)C4COc5ccccc5O4)CC3)nc(N)c2cc1OC (stereo not given) [Doxazosin mesylate],-4.8
6,COC(=O)C1=C(C)NC(C)=C(C(=O)OC(C)C)C1c1cccc2nonc12 (stereo not given) [Isradipine],-16.6
7,COc1cc([C@@H]2c3cc4c(cc3[C@@H](O[C@@H]3O[C@@H]5CO[C@@H](C)O[C@H]5[C@H](O)[C@H]3O)[C@H]3COC(=O)[C@H]23)OCO4)cc(OC)c1O [Etoposide],-4.84
8,COc1ccc(Cl)cc1C(=O)NCCc1ccc(S(=O)(=O)NC(=O)NC2CCCCC2)cc1 [Glibenclamide],-19.5
9,CCOC(=O)C1=C(C)NC(C)=C(C(=O)OC)C1c1cccc(Cl)c1Cl (stereo not given) [Felodipine],-15.9
10,Cc1ccc(O)c([C@H](CCN(C(C)C)C(C)C)c2ccccc2)c1 [Tolterodine L-tartrate],2.15
11,OCCN1C[C@H](O)[C@@H](O)[C@H](O)[C@H]1CO [Miglitol],-3.78
12,C#CCN[C@@H]1CCc2ccccc21 [Rasagiline mesylate],0.354
13,COc1ccc(C[C@@H](C)NC[C@H](O)c2ccc(O)c(NC=O)c2)cc1 [Arformoterol tartrate],-17.7
14,OCCN(CCO)c1nc(N2CCCCC2)c2nc(N(CCO)CCO)nc(N3CCCCC3)c2n1 [Dipyridamole],7.3
15,CCOc1ccccc1OCCN[C@H](C)Cc1ccc(OC)c(S(N)(=O)=O)c1 [Tamsulosin hydrochloride],-10.3
16,CC1CNc2c(cccc2S(=O)(=O)N[C@@H](CCCNC(=N)N)C(=O)N2CC[C@@H](C)C[C@@H]2C(=O)O)C1 (stereo not given in full) [Argatroban],-3.36
17,COc1cc2nccc(Oc3ccc(NC(=O)C4(C(=O)Nc5ccc(F)cc5)CC4)cc3)c2cc1OC,-16.9
18,CN(C)CC/C=C1/c2ccccc2COc2ccc(CC(=O)O)cc21 [Olopatadine hydrochloride],5.8
19,CC#C[C@]1(O)CC[C@H]2[C@@H]3CCC4=CC(=O)CCC4=C3[C@@H](c3ccc(N(C)C)cc3)C[C@@]21C [Mifepristone],-1.97
20,O=C(Nc1c(Cl)cncc1Cl)c1ccc(OC(F)F)c(OCC2CC2)c1 [Roflumilast],-10.8

# Reference: the supplement of paper PMC9023506
